Rows were chosen to be rich in hits. Some 8.2% of all compounds tested hit in one or more screens of this group.
KB-V1 MDR tox: qHTS assay for MDR1-selective chemotherapeutics: Primary screen using the drug-selected MDR subline cells KB-V1 | 3.4% of 400,000 active | KB-V1 MDR cells viability, CellTiter-Glo, 72 h | Potency, µM (top dose mostly 46.1 µM), usual class: cytotoxic | AID 1347076, 2019; also: % is scaled to controls: 0 for no effect and ±100 for the full control effect; nearly all actives have a fitted effect of over 60% in size
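Cytotoxicity toward P-gp-expressing KB-V1 cells was determined as loss of CellTiter-Glo luminescence after 72 h at 37 degrees C. Compounds were tested in quantitative HTS format across a concentration range, with curves fitted to normalized data.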
SW480 rerep: A quantitative high throughput screen for small molecules that induce DNA re-replication in SW480 colon adenocarcinoma cells; Potency, µM (highest dose often 46.1 µM), for the others: at the top dose re-replication activation, most hits filed as activators; 1.8% of 340,000 active; SW480 DNA re-replication, Hoechst DNA content imaging, 48 h; AID 624297, 2012; also: % of control where 0% means no effect; nearly all actives have a fitted effect of over 55% in size
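Image-based read-out: total Hoechst fluorescence of nuclei (405 nm excitation, 500-530 nm emission), with hits raising the fraction of high-intensity nuclei. SW480 colon cells incubated 48 hr with compounds at 37 C.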
KB-3-1 cytotox: qHTS assay for MDR1-selective chemotherapeutics: Primary screen using the parental adenocarcinoma cell KB-3-1 | 1.4% of 400,000 active | Potency, µM (highest dose often 46.1 µM), actives largely listed as cytotoxic | AID 1347075, 2019 | KB-3-1 viability, CellTiter-Glo ATP luminescence, 72 h; also: % is scaled to controls: 0 for no effect and ±100 for the full control effect; nearly all actives have a fitted effect of over 60% in size
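KB-3-1 parental drug-naive adenocarcinoma cells in DMEM/10% FBS, incubated 72 h at 37 C with pin-transferred compounds across a concentration series. Viability by CellTiter-Glo luminescence; concentration-response curves fitted after normalization.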
ELG1 repair inh: qHTS screen for small molecules that inhibit ELG1-dependent DNA repair in human embryonic kidney (HEK293T) cells expressing luciferase-tagged ELG1. Potency, µM (doses to about 46.1 µM), for the others: top-dose activity change, negative = inhibition, usual class: inhibitors. HEK293T ELG1-luciferase reporter, luminescence, 16 h; DNA damage induced by 5-fluorouridine. 2.3% of 330,000 active; also: % is scaled to controls: 0 for no effect and ±100 for the full control effect; nearly all actives have a fitted effect of over 55% in size
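Quantitative HTS, concentration-response format. 2,000 cells/well co-treated with 5-fluorouridine and compound, 16 hr in 5% CO2 at 37 °C; ONE-Glo luminescence read after 30 min.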
MCF10A rerep: A quantitative high throughput screen for small molecules that induce DNA re-replication in MCF 10a normal breast cells; MCF 10A DNA re-replication, Hoechst nuclear intensity, 48 h; Potency, µM (series often up to 46.1 µM), for the others: at the highest dose activity, positive = re-replication, usual class: activators; 2.9% of 350,000 active; AID 624296, 2012; also: % of control where 0% means no effect; nearly all actives have a fitted effect of over 50% in size
Active calls of the source: *; i = inactive; ? = inconclusive; nt = no result given; ! = not confirmed by another sample; [ ] = another dose, or the depositor's remark. Calls follow the shape of the dose curve; as a rule, active = well fitted curve in the direction sought with a large enough effect; inconclusive = small, poorly fitted or top-dose-only effect, or another doubt; inactive = no such curve, though single readings can be large; an effect the other way counts as inactive or inconclusive. Potency is read from the fitted curve at half-maximal effect.

SMILES	KB-V1 MDR tox	SW480 rerep	KB-3-1 cytotox	ELG1 repair inh	MCF10A rerep
Cc1ccccc1Cn1cccc(C(=O)Nc2cc(Cl)ccc2C#N)c1=O	?	nt	i	nt	nt
CCOC(=O)[C@]12Cc3cc(OC)ccc3[C@H]1N(C1CCCCC1)C(=O)c1ccccc12	2.3µM*	nt	3.3µM*	nt	nt
CCC(C)OC(=O)c1c(N)n(Cc2cccs2)c2nc3ccccc3nc12 (centres undefined)	i	?	?	?	12µM*
O=c1[nH]c(CN2CC=C(c3ccccc3)CC2)nc2scc(-c3ccccc3)c12	?	-2%	?	?	18µM*
CC(=O)c1cn(Cc2ccc(F)cc2)c2ccccc12	?	2%	i	-9%	?
COc1ccc(OC)c(C(Nc2ccccc2)P(=O)(OC(C)C)OC(C)C)c1 (centres undefined)	?	-3%	i	?	-2%
Clc1cccc(Cl)c1Cn1nnc(N2CCCC2)n1	i	-135%	i	?	0%
O=C(Nc1ccc(Br)cc1)c1cc(Br)cc(Br)c1O	nt	-3%	nt	nt	?
C=C(C)[C@@H]1CC[C@]2(C(=O)O)CC[C@]3(C)C(CCC4[C@@]5(C)CC[C@H](O)C(C)(C)C5CC[C@]43C)C12 (some centres undefined)	i	?	?	3%	?
O=C(c1cccs1)c1cn(Cc2ccccc2Cl)c2ccccc12	7.3µM*	-5%	i	-4%	17%
COC(=O)C1=C(c2cccc(OCc3ccccc3)c2)C[C@@H]2CC[C@H]1N2C(=O)NCCOc1ccccc1	?	-33%	?	-27%	13µM*
c1csc(-c2nnc(Cc3cccc4ccccc34)o2)c1	15µM*	-2%	i	?	13%
O=C1NC(=O)C(=Cc2ccc(Sc3ccccc3)o2)C(=O)N1	?	?	i	?	?
O=[N+]([O-])c1ccc(N2CCCC2)cc1N/N=C1\CN2CCC1CC2	21µM*	23µM*	i	?	1%
Cc1ccc2c(Cl)cc(Cl)c(OCC(=O)N(C(C)C)C(C)C)c2n1	?	-3%	i	26µM*	-3%
CN1C(=O)C(O)N=C(c2ccccc2)c2cc(Cl)ccc21 (centres undefined)	nt	-11%	nt	nt	2%
O=c1[nH]c(=S)n(CCC2=CCCCC2)c(O)c1/C=N/N1CCOCC1	i	?	i	0%	18µM*
COCCCn1c(N)c(C(=O)OC(C)COC)c2nc3ccccc3nc21 (centres undefined)	?	3%	i	?	5%
COc1ccc(-c2nnc3sc(C4CCCCC4)nn23)cc1OC	i	-8%	i	18µM*	-183%[0.0737 µM]
CCCC(C)C1(CC)C(=O)NC(=O)NC1=O (centres undefined)	nt	-4%	nt	nt	3%
O=c1[nH]c2ccccc2n1C1CCN(C(c2cccs2)c2nnnn2Cc2ccccc2)CC1 (centres undefined)	15µM*	nt	?	nt	nt
CCCNS(=O)(=O)c1ccc(OCC(=O)N2CCN(Cc3ccccc3)CC2)cc1	8.2µM*	2%	?	?	3%
S=C=Nc1ccccn1	i	-7%	i	?	12%
CCOC(=O)[C@]12Cc3cc(C)ccc3[C@H]1N(C)C(=O)c1ccccc12	i	nt	i	nt	nt
O=C1c2ccccc2C(=O)C1C(=O)C(c1ccccc1)c1ccccc1	nt	?	nt	nt	24µM*
SMILES	KB-V1 MDR tox	SW480 rerep	KB-3-1 cytotox	ELG1 repair inh	MCF10A rerep
CC(C)OC(=O)c1c(N)n(Cc2ccco2)c2nc3ccccc3nc12	i	15%	i	8%	-4%
CC(CO)NC(=O)C1C=C2c3cccc4[nH]cc(c34)CC2N(C)C1 (centres undefined)	nt	-3%	nt	nt	-4%
O=C(Nc1ccccc1)c1cccn(Cc2ccccc2)c1=O	?	-136%	?	0%	18%
CN1C(=O)C(=Cc2ccccc2Oc2ccc(Cl)cc2)C(=O)N(C)C1=O	?	?	?	-3%	2%
CCOC(=O)[C@]12Cc3cc(Cl)ccc3[C@H]1N(Cc1ccccc1)C(=O)c1cc(OC)ccc12	7.3µM*	nt	2.6µM*	nt	nt
CC(C)n1c(/C=C/[C@@H](O)C[C@@H](O)CC(=O)O)c(-c2ccc(F)cc2)c2ccccc21	18µM*	3%	15µM*	nt	6%
Cc1nn(-c2nccs2)c2c1C(=O)CC(C)(C)C2Br (centres undefined)	i	?	i	nt	?
O=P(O)(O)Cc1c(Cl)cccc1Cl	i	-700%	i	0%	-1%
O=[N+]([O-])c1ccc(N(CCO)CCO)c2c1no[n+]2[O-]	21µM*	nt	4.6µM*	nt	nt
N#Cc1cc2c(nc1SCC(=O)Nc1ccc(OC(F)(F)F)cc1)C1CCN2CC1	i	nt	?	nt	nt
CSc1ccc(CN2CCN(c3ccccc3C)CC2)cc1	?	-2%	i	-12%	16%
CC[N+]12CCC(CC1)C(=C(c1ccccc1)c1ccccc1)C2	i	4%	15µM*	9%	22%
COc1ccc2c(c1OC)CN1CCc3cc4c(cc3[C@H]1C2)OCO4	i	-11%	i	-9%	-28%
c1cc2n(c1)-c1c(ccc3c1OCO3)CNC2c1ccc2c(c1)OCO2 (centres undefined)	18µM*	4%	?	1%	-17%
CCOC(=O)c1cccc(-[n+]2c(-c3ccccc3)cc(-c3ccccc3)cc2-c2ccccc2)c1	i	?	?	-26%	1%
CNCCCc1ccccc1	i	5%	23µM*	1%	?
COc1ccc(CCNC2CCCCCC2)cc1	i	3.3µM*	i	-3%	16%
CCOC(=O)c1cnc(SCc2ccc(Cl)c(Cl)c2)nc1N1CC1	8.2µM*	4.1µM*	i	nt	13µM*
CCOP(=O)(OCC)c1nc(-c2cccc3ccccc23)oc1NCCc1ccc(OC)cc1	5.2µM*	21µM*	?	?	10µM*
CCOC(=O)[C@]12Cc3c(cc(OC)c(OC)c3OC)[C@H]1N(CCC(=O)OC)C(=O)c1ccccc12	?	nt	8.2µM*	nt	nt

Bioassay records (PubChem)
